In PubChem BioAssay AID1159580 (chemical genetic matrix, 2015):
Hit rate of the full screen: of about 5,500 compounds, about 2,000 (36%) were called active. Another 18% or so got no clear call; they are omitted. Rule as the data show it: active = normalized growth mostly below about 0.91 (no sharp cut-off); inconclusive = no clear call, values can overlap the other calls; inactive = mostly above about 0.92. Some of the results follow.

Assay: chemical genetic growth profiling, strain panel (AID 1159580);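 also: tested at 20 µM; growth read once vehicle control cultures reached saturation at 30 °C; 1 = growth at the plate median or of vehicle wells; lower values mean less growth of the strain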
Conditions: S. cerevisiae deletion strains, growth OD

Measured: normalized growth

COc1ccc(CCN(C)CCCC(C#N)(c2cc(OC)c(OC)c(OC)c2)C(C)C)cc1OC (stereo not given)
inactive: locus YAL040C, strain CLN3, hits give low values 1.01 | locus YCL061C, strain MRC1 (second series), hits give low values 0.995 | locus YDR150W, strain NUM1, hits give low values 1.01 | locus YDR363W, strain ESC2, hits give low values 0.97 | locus YER002W, strain NOP16, hits give low values 1.03 | locus YGR078C, strain PAC10, hits give low values 1.03 | locus YJR075W, strain HOC1, hits give low values 1 | locus YMR307W, strain GAS1, hits give low values 1.02 | locus YNL153C, strain GIM3, hits give low values 1.02 | locus YNL175C, strain NOP13, hits give low values 1.01 | locus YNL197C, strain WHI3, hits give low values 1.01 | locus YNL224C, strain SQS1, hits give low values 1.01 | locus YOR083W, strain WHI5 (second series), hits give low values 1 | locus YPL055C, strain LGE1, hits give low values 1 | locus YPL241C, strain CIN2, hits give low values 1.01
